{"source": "PubChem BioAssay (NCATS)", "key": {"[1]": {"assay": "Primary qHTS for inhibitors of nuclear receptor binding SET domain protein 2 (NSD2) in an isogenic RCH-ACV NSD2 p.E1099K mutant (9B) (AID 1645876); also: nearly all actives have a fitted effect of over 70% in size; also: potency is read from the fitted curve at half-maximal effect"}, "[2]": {"assay": "Primary qHTS for inhibitors of nuclear receptor binding SET domain protein 2 (NSD2) in an RCH-ACV wild type WT cells (2C) (AID 1645877); also: nearly all actives have a fitted effect of over 70% in size; also: potency is read from the fitted curve at half-maximal effect"}, "[3]": {"target": "Rap guanine nucleotide exchange factor 3 (Homo sapiens) (UniProt O95398)", "sequence (O95398 whole entry, looked up)": "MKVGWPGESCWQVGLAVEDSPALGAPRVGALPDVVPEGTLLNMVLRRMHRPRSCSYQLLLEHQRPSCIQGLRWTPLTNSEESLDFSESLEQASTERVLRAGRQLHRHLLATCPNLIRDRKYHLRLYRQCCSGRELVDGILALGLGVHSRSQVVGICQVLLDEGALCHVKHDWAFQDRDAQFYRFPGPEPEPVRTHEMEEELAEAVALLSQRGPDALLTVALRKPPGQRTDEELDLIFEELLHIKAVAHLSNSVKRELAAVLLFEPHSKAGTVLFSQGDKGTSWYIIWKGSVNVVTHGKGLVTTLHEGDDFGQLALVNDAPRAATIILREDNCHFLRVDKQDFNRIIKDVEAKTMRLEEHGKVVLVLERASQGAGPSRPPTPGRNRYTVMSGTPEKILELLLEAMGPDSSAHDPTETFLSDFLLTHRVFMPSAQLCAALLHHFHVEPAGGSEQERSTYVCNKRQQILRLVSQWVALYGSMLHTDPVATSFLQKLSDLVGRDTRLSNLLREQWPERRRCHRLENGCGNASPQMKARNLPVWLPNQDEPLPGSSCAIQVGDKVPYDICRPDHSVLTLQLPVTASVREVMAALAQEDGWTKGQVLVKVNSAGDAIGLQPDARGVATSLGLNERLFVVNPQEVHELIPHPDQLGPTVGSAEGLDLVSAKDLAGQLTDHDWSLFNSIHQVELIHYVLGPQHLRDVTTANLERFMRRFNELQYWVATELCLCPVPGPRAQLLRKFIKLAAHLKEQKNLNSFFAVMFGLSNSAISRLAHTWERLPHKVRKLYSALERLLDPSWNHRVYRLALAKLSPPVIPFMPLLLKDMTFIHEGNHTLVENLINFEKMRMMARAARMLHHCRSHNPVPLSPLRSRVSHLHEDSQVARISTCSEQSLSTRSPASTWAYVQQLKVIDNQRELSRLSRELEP", "assay": "Counterscreen qHTS for antagonist of cAMP-regulated guanine nucleotide exchange factor 3 (EPAC1) (AID 1645888);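 also: fluorescence loss as bound BODIPY-GDP is released from Rap1B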", "procedure,_shortened": "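Rap1B-BODIPY-GDP 250 nM + GDP 50 uM; cpds 7-pt, final 9.74 nM–152 uM (activator mode) or from 7.32 nM upwards (inhibitor mode); RT; FI 480/540 nm at 5 and 30 min, then ± cAMP, reread.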"}}, "note": "Where “and” joins values, the source holds several entries; their conditions need not be identical. Equal values may be shown once. Results filed as inconclusive are left out. Where a call stands in place of a potency, no number is given. A number with no mark means an inactive call. Calls of active or inactive are those of the source. Calls follow the shape of the dose curve; as a rule, active = well fitted curve in the direction sought with a large enough effect; inconclusive = small, poorly fitted or top-dose-only effect, or another doubt; inactive = no such curve, though single readings can be large; an effect the other way counts as inactive or inconclusive.", "data": [{"smiles": "NS(=O)(=O)c1cc2c(cc1Cl)NC(C1CC3C=CC1C3)NS2(=O)=O", "note": "(configuration not stated)", "values": [{"measurement": "Potency", "setting": "[1]", "result": "inactive"}, {"measurement": "Potency", "setting": "[2]", "result": "inactive"}]}, {"smiles": "C[N+](C)(C)CCOC(=O)CCC(=O)OCC[N+](C)(C)C", "values": [{"measurement": "Potency", "setting": "[1]", "result": "inactive"}, {"measurement": "Potency", "setting": "[2]", "result": "inactive"}]}, {"smiles": "CCN(CC)CCNC(=O)c1ccc(NC(C)=O)cc1", "values": [{"measurement": "Potency", "setting": "[1]", "result": "inactive"}, {"measurement": "Potency", "setting": "[2]", "result": "inactive"}]}, {"smiles": "C[C@@H](O)[C@H]1C(=O)N2C(C(=O)O)=C(SCCN=CN)C[C@H]12", "values": [{"measurement": "Potency", "setting": "[1]", "result": "inactive"}, {"measurement": "Potency", "setting": "[2]", "result": "inactive"}]}, {"smiles": "CCN(Cc1ccncc1)C(=O)C(CO)c1ccccc1", "note": "(configuration not stated)", "values": [{"measurement": "Potency", "setting": "[1]", "result": "inactive"}, {"measurement": "Potency", "setting": "[2]", "result": "inactive"}]}, {"smiles": "C[C@]12C=CC(=O)C=C1CC[C@H]1[C@@H]3C[C@@H](O)[C@](O)(C(=O)CO)[C@@]3(C)C[C@H](O)[C@@]12F", "values": [{"measurement": "Potency", "setting": "[1]", "result": "inactive"}, {"measurement": "Potency", "setting": "[2]", "result": "1.68 µM (active)"}]}, {"smiles": "CC(=O)Oc1cc(C(C)C)c(OCCN(C)C)cc1C", "values": [{"measurement": "Potency", "setting": "[1]", "result": "inactive"}, {"measurement": "Potency", "setting": "[2]", "result": "inactive"}]}, {"smiles": "Cc1ccc(S(=O)(=O)NC(=O)NN2CCCCCC2)cc1", "values": [{"measurement": "Potency", "setting": "[1]", "result": "inactive"}, {"measurement": "Potency", "setting": "[2]", "result": "inactive"}]}, {"smiles": "C(=C\\c1ccccc1)/CN1CCN(C(c2ccccc2)c2ccccc2)CC1", "values": [{"measurement": "Potency", "setting": "[1]", "result": "inactive"}, {"measurement": "Potency", "setting": "[2]", "result": "inactive"}]}, {"smiles": "CC[N+](C)(C)c1cccc(O)c1", "values": [{"measurement": "Potency", "setting": "[1]", "result": "inactive"}, {"measurement": "Potency", "setting": "[2]", "result": "inactive"}]}, {"smiles": "CC(=O)OC(C)C[N+](C)(C)C", "note": "(configuration not stated)", "values": [{"measurement": "Potency", "setting": "[1]", "result": "inactive"}, {"measurement": "Potency", "setting": "[2]", "result": "inactive"}]}, {"smiles": "Brc1c(NC2=NCCN2)ccc2nccnc12", "values": [{"measurement": "Potency", "setting": "[1]", "result": "inactive"}, {"measurement": "Potency", "setting": "[2]", "result": "inactive"}]}, {"smiles": "c1ccc2c(c1)CCCC2C1=NCCN1", "note": "(configuration not stated)", "values": [{"measurement": "Potency", "setting": "[1]", "result": "inactive"}, {"measurement": "Potency", "setting": "[2]", "result": "inactive"}]}, {"smiles": "CC(C(=O)O)c1ccc(CC2CCCC2=O)cc1", "note": "(configuration not stated)", "values": [{"measurement": "Potency", "setting": "[1]", "result": "inactive"}, {"measurement": "Potency", "setting": "[2]", "result": "inactive"}]}, {"smiles": "CCCC(C(=O)OCCN(CC)CC)(c1ccccc1)c1ccccc1", "values": [{"measurement": "Potency", "setting": "[1]", "result": "13.3 µM (active)"}, {"measurement": "Potency", "setting": "[2]", "result": "11.9 µM (active)"}]}, {"smiles": "O=C(O)CP(=O)(O)O", "values": [{"measurement": "Potency", "setting": "[1]", "result": "inactive"}, {"measurement": "Potency", "setting": "[2]", "result": "inactive"}]}, {"smiles": "NCCCNCCSP(=O)(O)O", "values": [{"measurement": "outcome", "setting": "[1]", "result": "inactive [at 9.23 µM]"}, {"measurement": "activity change, negative = cell killing", "setting": "[2]", "result": "5.49% [at 9.23 µM]"}]}, {"smiles": "CN(C)C/C=C(/c1ccc(Br)cc1)c1cccnc1", "values": [{"measurement": "Potency", "setting": "[1]", "result": "inactive"}, {"measurement": "Potency", "setting": "[2]", "result": "inactive"}]}, {"smiles": "CCN(CC)CC(=O)Nc1c(C)cccc1C", "values": [{"measurement": "Potency", "setting": "[1]", "result": "inactive"}, {"measurement": "Potency", "setting": "[2]", "result": "inactive"}]}, {"smiles": "COC(=O)[C@H]1[C@H]2C[C@@H]3c4[nH]c5cc(OC)ccc5c4CCN3C[C@H]2C[C@@H](OC(=O)c2cc(OC)c(OC)c(OC)c2)[C@@H]1OC", "values": [{"measurement": "Potency", "setting": "[1]", "result": "inactive"}, {"measurement": "Potency", "setting": "[2]", "result": "inactive"}]}, {"smiles": "CC(C)(Oc1ccc(CCNC(=O)c2ccc(Cl)cc2)cc1)C(=O)O", "values": [{"measurement": "Potency", "setting": "[1]", "result": "inactive"}, {"measurement": "Potency", "setting": "[2]", "result": "inactive"}]}, {"smiles": "CCCCNC(=O)NS(=O)(=O)c1ccc(C)cc1", "values": [{"measurement": "Potency", "setting": "[1]", "result": "inactive"}, {"measurement": "Potency", "setting": "[2]", "result": "inactive"}]}, {"smiles": "CC(C)COCC(CN(Cc1ccccc1)c1ccccc1)N1CCCC1", "note": "(configuration not stated)", "values": [{"measurement": "Potency", "setting": "[1]", "result": "2.99 µM (active) and 16.6 µM (active)"}, {"measurement": "Potency", "setting": "[2]", "result": "4.22 µM (active) and 16.6 µM (active)"}]}, {"smiles": "CCN(CC)CCNC(=O)c1cc(S(C)(=O)=O)ccc1OC", "values": [{"measurement": "Potency", "setting": "[1]", "result": "inactive"}, {"measurement": "Potency", "setting": "[2]", "result": "inactive"}]}, {"smiles": "Nc1nc(N)c2nc(-c3ccccc3)c(N)nc2n1", "values": [{"measurement": "Potency", "setting": "[1]", "result": "7.5 µM (active)"}, {"measurement": "Potency", "setting": "[2]", "result": "9.44 µM (active)"}]}, {"smiles": "NC(=O)N1c2ccccc2C=Cc2ccccc21", "values": [{"measurement": "Potency", "setting": "[1]", "result": "inactive"}, {"measurement": "Potency", "setting": "[2]", "result": "inactive"}]}, {"smiles": "CN/C(=C\\[N+](=O)[O-])NCCSCc1ccc(CN(C)C)o1", "values": [{"measurement": "Potency", "setting": "[1]", "result": "inactive"}, {"measurement": "Potency", "setting": "[2]", "result": "inactive"}]}, {"smiles": "Cc1scc2c1N(C(=O)CN1CCN(C)CC1)c1ccccc1NC2=O", "values": [{"measurement": "Potency", "setting": "[1]", "result": "inactive"}, {"measurement": "Potency", "setting": "[2]", "result": "inactive"}]}, {"smiles": "NC(=O)c1ncn([C@@H]2O[C@H](CO)[C@@H](O)[C@H]2O)c1O", "values": [{"measurement": "Potency", "setting": "[1]", "result": "inactive"}, {"measurement": "Potency", "setting": "[2]", "result": "inactive"}]}, {"smiles": "C[C@]12CCC(=O)C=C1CC[C@@H]1[C@@H]2C(=O)C[C@@]2(C)[C@H]1CC[C@]2(O)C(=O)CO", "values": [{"measurement": "Potency", "setting": "[1]", "result": "inactive"}, {"measurement": "Potency", "setting": "[2]", "result": "inactive"}]}, {"smiles": "O=C(CCNNC(=O)c1ccncc1)NCc1ccccc1", "values": [{"measurement": "Potency", "setting": "[1]", "result": "inactive"}, {"measurement": "Potency", "setting": "[2]", "result": "inactive"}]}, {"smiles": "C[N+](C)(C)CCCCCCCCCC[N+](C)(C)C", "values": [{"measurement": "Potency", "setting": "[1]", "result": "inactive"}, {"measurement": "Potency", "setting": "[2]", "result": "inactive"}]}, {"smiles": "C#CCN(C)CCCOc1ccc(Cl)cc1Cl", "values": [{"measurement": "Potency", "setting": "[1]", "result": "inactive"}, {"measurement": "Potency", "setting": "[2]", "result": "inactive"}]}, {"smiles": "CC(=O)OCC1=C(C(=O)O)N2C(=O)[C@@H](NC(=O)Cc3cccs3)[C@H]2SC1", "values": [{"measurement": "Potency", "setting": "[1]", "result": "inactive"}, {"measurement": "Potency", "setting": "[2]", "result": "inactive"}]}, {"smiles": "CC(C)NNC(=O)c1ccncc1", "values": [{"measurement": "Potency", "setting": "[1]", "result": "inactive"}, {"measurement": "Potency", "setting": "[2]", "result": "inactive"}]}, {"smiles": "NC/C=C/C(=O)O", "values": [{"measurement": "Potency", "setting": "[1]", "result": "inactive"}, {"measurement": "Potency", "setting": "[2]", "result": "inactive"}]}, {"smiles": "COCC(=O)O[C@]1(CCN(C)CCCc2nc3ccccc3[nH]2)CCc2cc(F)ccc2[C@@H]1C(C)C", "values": [{"measurement": "Potency", "setting": "[1]", "result": "10.6 µM (active)"}, {"measurement": "Potency", "setting": "[2]", "result": "9.44 µM (active)"}]}, {"smiles": "FC(F)(F)c1ccccc1-n1ccnc1", "values": [{"measurement": "Potency", "setting": "[1]", "result": "inactive"}, {"measurement": "Potency", "setting": "[2]", "result": "inactive"}]}, {"smiles": "CCN1CCC[C@H]1CNC(=O)c1c(O)c(Cl)cc(Cl)c1OC", "values": [{"measurement": "Potency", "setting": "[1]", "result": "inactive"}, {"measurement": "Potency", "setting": "[2]", "result": "inactive"}]}, {"smiles": "C[C@]12CC[C@@H]3c4ccc(O)cc4C[C@@H](CCCCCCCCCS(=O)CCCC(F)(F)C(F)(F)F)[C@H]3[C@@H]1CC[C@@H]2O", "note": "(some centres not stated)", "values": [{"measurement": "Potency", "setting": "[1]", "result": "inactive"}, {"measurement": "Potency", "setting": "[2]", "result": "inactive"}]}, {"smiles": "COc1cc(Cc2cnc(N)nc2N)cc(OC)c1OC", "values": [{"measurement": "outcome", "setting": "[3]", "result": "inactive"}]}, {"smiles": "OCCN1CCN(CC/C=C2/c3ccccc3Sc3ccc(C(F)(F)F)cc32)CC1", "values": [{"measurement": "outcome", "setting": "[3]", "result": "inactive"}]}]}
